Legend:
Assay in all cases: log2 ratio of Biotin-Ahx-Ub-VS probe labelling (fragment/DMSO); higher = less target engagement (more negative = stronger competition), active = hit call of the paper (q ≤ 0.05, log2 ratio ≤ -1)
Details in all cases: compound concentration: 200 uM; treatment time: 3 h
ALG13 = biological target: T1, ALG13 (UniProt Q9NP73)
T1 sequence (whole entry): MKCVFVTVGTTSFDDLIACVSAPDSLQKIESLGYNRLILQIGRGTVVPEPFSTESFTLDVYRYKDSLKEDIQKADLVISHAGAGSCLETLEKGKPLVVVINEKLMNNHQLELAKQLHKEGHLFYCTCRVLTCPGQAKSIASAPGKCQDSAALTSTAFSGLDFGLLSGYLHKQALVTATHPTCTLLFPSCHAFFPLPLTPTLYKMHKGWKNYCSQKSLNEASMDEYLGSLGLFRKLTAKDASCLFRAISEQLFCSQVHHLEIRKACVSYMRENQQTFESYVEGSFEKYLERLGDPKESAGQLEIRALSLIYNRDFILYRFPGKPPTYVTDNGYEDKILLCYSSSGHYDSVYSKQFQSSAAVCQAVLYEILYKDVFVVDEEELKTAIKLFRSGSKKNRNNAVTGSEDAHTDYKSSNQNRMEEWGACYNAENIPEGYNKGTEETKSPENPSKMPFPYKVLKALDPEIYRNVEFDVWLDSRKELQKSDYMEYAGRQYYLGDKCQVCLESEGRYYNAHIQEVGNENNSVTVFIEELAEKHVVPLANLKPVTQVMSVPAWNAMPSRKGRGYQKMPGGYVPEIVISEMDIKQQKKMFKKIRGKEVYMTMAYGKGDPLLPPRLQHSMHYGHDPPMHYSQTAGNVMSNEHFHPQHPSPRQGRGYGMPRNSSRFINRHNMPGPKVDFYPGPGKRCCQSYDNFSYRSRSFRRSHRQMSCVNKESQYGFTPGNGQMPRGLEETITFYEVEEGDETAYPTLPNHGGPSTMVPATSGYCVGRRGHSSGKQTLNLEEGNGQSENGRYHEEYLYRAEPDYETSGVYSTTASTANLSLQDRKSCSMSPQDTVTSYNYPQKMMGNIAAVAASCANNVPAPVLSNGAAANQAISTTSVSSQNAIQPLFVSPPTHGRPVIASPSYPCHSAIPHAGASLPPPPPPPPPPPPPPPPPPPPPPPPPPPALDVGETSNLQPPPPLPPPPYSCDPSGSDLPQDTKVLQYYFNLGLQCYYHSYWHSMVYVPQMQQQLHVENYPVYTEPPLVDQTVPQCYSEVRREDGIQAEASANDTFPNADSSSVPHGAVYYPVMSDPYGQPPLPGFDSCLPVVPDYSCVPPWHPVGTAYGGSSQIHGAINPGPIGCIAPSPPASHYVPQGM
Outline: (§1)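 Fragment (200 µM) or vehicle was incubated for 3 h with triplicate HEK293T lysate samples of 495 µg, which were then treated with Biotin-Ahx-Ub-VS at 0.5 µM final for 1 h. Labelled DUBs were enriched on NeutrAvidin, digested with LysC and trypsin, and analysed by diaPASEF LC-MS/MS. Values are average log2 fragment/vehicle ratios from an unpaired t-test on global-median-normalised Spectronaut label-free quantities, using proteins with ≥2 unique peptides.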

ATXN3 = ATXN3 (UniProt P54252)
Chain of ATXN3 (P54252 whole entry): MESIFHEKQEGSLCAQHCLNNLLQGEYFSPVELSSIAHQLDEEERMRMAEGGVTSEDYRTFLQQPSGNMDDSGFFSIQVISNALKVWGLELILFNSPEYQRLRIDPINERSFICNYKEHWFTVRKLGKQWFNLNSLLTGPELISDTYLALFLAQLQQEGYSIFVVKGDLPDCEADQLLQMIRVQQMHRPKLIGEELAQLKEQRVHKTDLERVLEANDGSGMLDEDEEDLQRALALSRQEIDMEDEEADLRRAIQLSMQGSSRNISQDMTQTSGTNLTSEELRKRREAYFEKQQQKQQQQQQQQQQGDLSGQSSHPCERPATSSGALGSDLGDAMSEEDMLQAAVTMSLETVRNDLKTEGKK
Outline: as §1

BAP1 = biological target: T2, BAP1 (UniProt Q92560)
T2 sequence (whole entry): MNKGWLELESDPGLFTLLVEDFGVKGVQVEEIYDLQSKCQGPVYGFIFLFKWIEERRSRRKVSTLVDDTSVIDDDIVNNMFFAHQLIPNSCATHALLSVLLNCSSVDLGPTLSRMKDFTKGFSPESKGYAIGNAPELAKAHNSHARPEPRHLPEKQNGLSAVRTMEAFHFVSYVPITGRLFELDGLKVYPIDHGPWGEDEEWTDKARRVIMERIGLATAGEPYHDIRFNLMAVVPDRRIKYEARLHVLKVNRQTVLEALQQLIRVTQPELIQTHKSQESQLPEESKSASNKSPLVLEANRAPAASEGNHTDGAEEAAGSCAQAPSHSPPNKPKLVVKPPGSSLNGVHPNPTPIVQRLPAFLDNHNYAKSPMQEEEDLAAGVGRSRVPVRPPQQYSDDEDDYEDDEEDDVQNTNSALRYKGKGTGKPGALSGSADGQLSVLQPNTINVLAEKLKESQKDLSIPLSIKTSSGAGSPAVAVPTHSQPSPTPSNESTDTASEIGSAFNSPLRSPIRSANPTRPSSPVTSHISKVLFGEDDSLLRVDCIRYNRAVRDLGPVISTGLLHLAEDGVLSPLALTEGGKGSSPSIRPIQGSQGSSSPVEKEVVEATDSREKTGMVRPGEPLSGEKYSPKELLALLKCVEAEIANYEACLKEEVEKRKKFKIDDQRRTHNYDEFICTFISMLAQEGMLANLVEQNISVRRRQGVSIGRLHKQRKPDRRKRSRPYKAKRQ
Outline: as §1

EIF3F = EIF3F (UniProt O00303)
Chain of EIF3F (O00303 whole entry): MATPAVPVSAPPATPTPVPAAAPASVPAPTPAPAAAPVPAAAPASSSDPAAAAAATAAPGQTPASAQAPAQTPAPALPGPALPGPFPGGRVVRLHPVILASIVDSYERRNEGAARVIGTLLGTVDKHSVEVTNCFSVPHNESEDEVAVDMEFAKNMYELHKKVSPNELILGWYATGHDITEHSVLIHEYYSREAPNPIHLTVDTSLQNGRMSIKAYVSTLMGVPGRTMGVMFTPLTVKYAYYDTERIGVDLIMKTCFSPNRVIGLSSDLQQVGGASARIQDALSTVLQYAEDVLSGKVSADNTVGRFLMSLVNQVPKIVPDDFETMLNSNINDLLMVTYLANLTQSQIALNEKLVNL
Outline: as §1

EIF3H = EIF3H (UniProt O15372)
Chain of EIF3H (O15372 whole entry): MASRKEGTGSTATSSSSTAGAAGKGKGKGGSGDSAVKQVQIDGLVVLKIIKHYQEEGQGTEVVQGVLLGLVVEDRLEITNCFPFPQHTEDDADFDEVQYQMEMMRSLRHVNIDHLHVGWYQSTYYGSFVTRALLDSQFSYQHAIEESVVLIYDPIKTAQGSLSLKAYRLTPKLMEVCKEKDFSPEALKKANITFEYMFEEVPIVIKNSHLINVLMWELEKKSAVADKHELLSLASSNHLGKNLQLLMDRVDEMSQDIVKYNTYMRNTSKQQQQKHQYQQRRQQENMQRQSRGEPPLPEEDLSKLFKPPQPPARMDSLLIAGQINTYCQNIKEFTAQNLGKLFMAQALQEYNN
Outline: as §1

FAM105A = biological target: T3, FAM105A (UniProt Q9NUU6)
T3 sequence (whole entry): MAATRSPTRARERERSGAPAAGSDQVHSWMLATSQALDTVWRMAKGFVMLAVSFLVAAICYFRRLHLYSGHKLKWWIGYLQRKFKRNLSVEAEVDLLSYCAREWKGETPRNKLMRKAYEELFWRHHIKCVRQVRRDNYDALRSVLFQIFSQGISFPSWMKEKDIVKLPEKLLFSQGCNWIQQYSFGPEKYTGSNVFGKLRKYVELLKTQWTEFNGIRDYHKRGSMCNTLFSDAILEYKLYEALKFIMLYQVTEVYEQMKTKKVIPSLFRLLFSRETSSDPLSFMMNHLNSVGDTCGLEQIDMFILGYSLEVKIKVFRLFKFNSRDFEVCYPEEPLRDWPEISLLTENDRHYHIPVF
Outline: as §1

OTUB1 = OTUB1 (UniProt Q96FW1)
Chain of OTUB1 (Q96FW1 whole entry): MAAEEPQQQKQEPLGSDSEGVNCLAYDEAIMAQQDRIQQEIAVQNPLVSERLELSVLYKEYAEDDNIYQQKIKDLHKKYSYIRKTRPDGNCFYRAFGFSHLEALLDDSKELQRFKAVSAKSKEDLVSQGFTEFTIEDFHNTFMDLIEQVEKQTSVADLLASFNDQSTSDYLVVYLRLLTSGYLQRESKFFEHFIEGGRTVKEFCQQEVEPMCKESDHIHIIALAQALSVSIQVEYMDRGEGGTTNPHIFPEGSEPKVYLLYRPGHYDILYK
Outline: as §1

OTUD4 = biological target: T4, OTUD4 (UniProt Q01804)
T4 sequence (whole entry): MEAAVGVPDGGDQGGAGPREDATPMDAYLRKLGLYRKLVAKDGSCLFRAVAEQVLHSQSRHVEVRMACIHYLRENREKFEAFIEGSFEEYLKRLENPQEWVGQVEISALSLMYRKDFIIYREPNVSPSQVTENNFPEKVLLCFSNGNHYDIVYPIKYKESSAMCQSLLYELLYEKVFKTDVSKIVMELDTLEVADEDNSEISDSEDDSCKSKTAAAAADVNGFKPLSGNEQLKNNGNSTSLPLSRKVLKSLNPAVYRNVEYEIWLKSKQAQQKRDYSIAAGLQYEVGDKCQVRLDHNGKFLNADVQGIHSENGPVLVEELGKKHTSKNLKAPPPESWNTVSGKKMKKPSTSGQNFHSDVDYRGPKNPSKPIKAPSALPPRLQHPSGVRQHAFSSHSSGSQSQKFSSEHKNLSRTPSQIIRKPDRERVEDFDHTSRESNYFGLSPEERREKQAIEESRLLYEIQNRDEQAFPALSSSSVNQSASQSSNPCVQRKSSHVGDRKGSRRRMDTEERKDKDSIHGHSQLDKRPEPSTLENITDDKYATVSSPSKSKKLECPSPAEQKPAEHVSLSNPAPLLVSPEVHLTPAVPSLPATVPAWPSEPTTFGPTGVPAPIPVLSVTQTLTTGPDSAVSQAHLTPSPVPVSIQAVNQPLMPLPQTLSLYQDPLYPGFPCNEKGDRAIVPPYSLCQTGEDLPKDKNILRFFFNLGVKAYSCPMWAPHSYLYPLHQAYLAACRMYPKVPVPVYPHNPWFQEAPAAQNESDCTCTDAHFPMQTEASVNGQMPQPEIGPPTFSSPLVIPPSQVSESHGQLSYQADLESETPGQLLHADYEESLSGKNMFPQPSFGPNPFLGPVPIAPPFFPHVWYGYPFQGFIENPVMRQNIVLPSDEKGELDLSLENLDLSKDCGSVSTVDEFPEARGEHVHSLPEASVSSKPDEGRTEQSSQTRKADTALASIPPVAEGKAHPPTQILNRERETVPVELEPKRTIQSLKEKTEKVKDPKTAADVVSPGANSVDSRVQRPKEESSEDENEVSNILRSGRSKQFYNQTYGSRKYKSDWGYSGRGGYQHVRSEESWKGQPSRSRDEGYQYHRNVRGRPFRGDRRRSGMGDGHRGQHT
Outline: as §1

OTUD5 = biological target: T5, OTUD5 (UniProt Q96G74)
T5 sequence (whole entry): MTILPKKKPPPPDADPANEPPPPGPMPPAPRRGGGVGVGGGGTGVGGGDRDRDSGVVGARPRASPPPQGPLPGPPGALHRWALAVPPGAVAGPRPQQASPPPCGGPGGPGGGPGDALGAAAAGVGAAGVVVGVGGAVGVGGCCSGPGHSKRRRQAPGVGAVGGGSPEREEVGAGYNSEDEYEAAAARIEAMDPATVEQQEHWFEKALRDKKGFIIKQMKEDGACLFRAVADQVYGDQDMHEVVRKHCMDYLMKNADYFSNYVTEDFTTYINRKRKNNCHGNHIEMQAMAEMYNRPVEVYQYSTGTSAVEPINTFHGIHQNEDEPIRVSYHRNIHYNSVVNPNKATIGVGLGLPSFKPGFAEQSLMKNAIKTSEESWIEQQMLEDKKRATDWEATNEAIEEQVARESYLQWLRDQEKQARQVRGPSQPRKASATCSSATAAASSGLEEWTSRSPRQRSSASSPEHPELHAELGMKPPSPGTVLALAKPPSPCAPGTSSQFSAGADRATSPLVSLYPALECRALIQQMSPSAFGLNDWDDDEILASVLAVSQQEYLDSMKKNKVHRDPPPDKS
Outline: as §1

Measured: log2 ratio of Biotin-Ahx-Ub-VS probe labelling

O=C(CCl)N1CCc2[nH]c3ccccc3c2C1
inactive: ALG13 -0.37 | ATXN3 -0.343 | BAP1 -0.875 | EIF3F -0.00281 | EIF3H 0.231 | FAM105A 0.0311 | OTUB1 -0.167 | OTUD4 -0.657
active: OTUD5 -1.55

Reference: the supplement of paper PMC11732987, “Enantioselective OTUD7B fragment discovery through chemoproteomics screening and high-throughput optimisation” (Communications Chemistry, 2025)
